# According to PubChem BioAssay (EPA / NIEHS):
# Several values for one entry are separate records, joined by “and”; a condition that tells them apart may be missing. Equal values may be shown once. Records with an inconclusive call do not appear. More than one record can exist for a structure, and the calls need not agree. Activity calls are given as the source filed them. Rule for the calls, unless noted: active = hit-call score of the fitted dose curve at least 0.9, where 1 is the maximum; inactive = score below 0.9.
# What was measured:
# [1] = CCTE_Shafer_MEA_dev_burst_duration_mean: CCTE's Neural Network Formation Assay for Mean Burst Duration, Shafer Lab (AID 2284045);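 for AC50: curve fitted for loss meaning shorter burst duration than DMSO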
# How it was run: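 Rat cortical cultures, 1.5 x 10^5 cells/well with laminin drop; continuous dosing days 0–12, media plus treatment refreshed DIV 5, 9. AxIS adaptive spike detection; mean single-electrode burst duration, AUC over four recordings, negative direction vs DMSO.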
# [2] = CCTE_Shafer_MEA_dev_interburst_interval_mean: CCTE's Neural Network Formation Assay for Mean Interburst Interval, Shafer Lab (AID 2284046);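 note: well-mean interburst interval of bursting electrodes as AUC over four recording days; curve fitted for decrease in interburst interval relative to DMSO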
# How it was run: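 Rat cortical neurons, 1.5 x 10^5 cells/well, 48-well MEA; compound from day 0 through DIV 12, media and treatment renewed DIV 5/9. Recordings DIV 5, 7, 9, 12; well-mean interburst interval → trapezoidal AUC, loss direction vs DMSO.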
# [3] = CCTE_Shafer_MEA_dev_inter_network_spike_interval_mean: CCTE's Neural Network Formation Assay for Mean Inter-network Spike Interval, Shafer Lab (AID 2284047);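 for AC50: potency for a decrease in mean inter-network spike interval below DMSO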
# How it was run: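 Primary rat cortical neurons on PEI-coated 48-well MEAs (16 electrodes/well) were exposed from plating day 0 to DIV 12, with dosing renewed at DIV 5 and 9. Recordings at DIV 5, 7, 9, 12 were collapsed by trapezoidal AUC, loss-of-signal fit vs DMSO.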
# [4] = CCTE_Shafer_MEA_dev_network_spike_number: CCTE's Neural Network Formation Assay for Number of Network Spikes, Shafer Lab (AID 2284048);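 note: synchronized bursts across electrodes counted on days 5 7 9 12 and integrated as AUC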;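 for AC50: fit as a loss of signal meaning fewer network spikes than DMSO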
# How it was run: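 Rat cortical primary cultures on 48-well MEA (16 electrodes/well); continuous exposure DIV 0–12, full medium and treatment exchange DIV 5, 9. Readout: network spike count, AxIS adaptive detection, recordings DIV 5/7/9/12 collapsed to AUC; loss-of-signal fit, DMSO baseline.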
# [5] = CCTE_Shafer_MEA_dev_network_spike_peak: CCTE's Neural Network Formation Assay for Mean Number of Electrodes in Network Spike, Shafer Lab (AID 2284049);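 for AC50: fitted for loss of signal meaning fewer electrodes in network spikes than DMSO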
# How it was run: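 Network-spike peak electrode count from recordings on days 5, 7, 9 and 12 was combined as trapezoidal area under the curve. Rat cortical cultures were treated continuously from plating, with compound renewed at each feed (DIV 5, 9); fits versus DMSO.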
# DIO2 (gene 1734) = assay: CCTE_GLTED_hDIO2: CCTE's human Deiodinase 2 (DIO2) Inhibition Assay, Great Lakes Toxicology and Ecology Division (GLTED) Lab (AID 2284050; active = hit-call score of the fitted dose curve at least 0.9, where 1 is the maximum)
# How it was run: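 Readout: absorbance from Sandell-Kolthoff detection of free iodide released by human DIO2 during a 3 h incubation with chemical. Cell-free format, n=3; activity fitted relative to DMSO negative control.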
# [6] = CCTE_Shafer_MEA_dev_spike_duration_mean: CCTE's Neural Network Formation Assay for Mean Spike Duration, Shafer Lab (AID 2284051);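 note: mean network spike duration pooled as area under curve over DIV 5 to 12 recordings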;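 for AC50: potency for a decrease in mean network spike duration versus DMSO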
# How it was run: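 Rat cortical primary cultures, 48-well MEA (16 electrodes/well); compound from plating, renewed DIV 5, 9. Network spike duration (AxIS adaptive detector) recorded DIV 5/7/9/12, combined as trapezoidal AUC; loss direction vs DMSO.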
# [7] = CCTE_Shafer_MEA_dev_network_spike_duration_std: CCTE's Neural Network Formation Assay for Standard Deviation of Network Spike Duration, Shafer Lab (AID 2284052);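 note: area under curve of spike duration SD across recording days 5 to 12; hits are decreases in network spike duration SD versus DMSO vehicle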
# How it was run: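 Rat cortical cultures, 1.5 x 10^5 cells/well, exposed continuously from plating to DIV 12 with media/compound renewal at DIV 5, 9. Spontaneous activity recorded DIV 5/7/9/12, AxIS adaptive spike detector; AUC across days; negative direction vs DMSO.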
# [8] = CCTE_Shafer_MEA_dev_per_network_spike_spike_number_mean: CCTE's Neural Network Formation Assay for Mean Number of Spikes in a Network Spike, Shafer Lab (AID 2284053);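 for AC50: fitted as decrease in spikes per network spike relative to DMSO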
# How it was run: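 Rat cortical primary cultures on 48-well MEA; compound from day 0, re-dosed with full media change DIV 5, 9. Recorded DIV 5, 7, 9, 12; spikes in 0.05 s window at network-spike peak ÷ total network spikes; AUC; loss vs DMSO.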
# DIO3 (gene 1735) = assay: CCTE_GLTED_hDIO3: CCTE's human Deiodinase 3 (DIO3) Inhibition Assay, Great Lakes Toxicology and Ecology Division (GLTED) Lab (AID 2284055; active = hit-call score of the fitted dose curve at least 0.9, where 1 is the maximum;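 note: potency is for inhibition seen as loss of released iodide signal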)
# How it was run: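 hDIO3 (adenovirus-expressed) + test chemical, 3 h incubation; free iodide quantified by Sandell-Kolthoff reaction, absorbance read-out. DMSO negative control, n=3.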
# [9] = CCTE_Shafer_MEA_dev_LDH: CCTE's Lactate Dehydrogenase Assay for Cytotoxicity in the Neural Network Formation Assay, Shafer Lab (AID 2284068; active = hit-call score of the fitted dose curve at least 0.9, where 1 is the maximum;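 note: exposure for twelve days from plating with re-dosing on DIV 5 and 9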)
# How it was run: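 Rat cortical primary neurons, MEA culture; dosing day 0–12, full medium plus compound exchange DIV 5, 9. Read-out: LDH enzyme activity, spectrophotometric. DMSO = negative control/baseline; signal loss → cytotoxicity.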
# [10] = CCTE_Shafer_MEA_dev_AB: CCTE's Alamar Blue Assay for Cytotoxicity in the Neural Network Formation Assay, Shafer Lab (AID 2284083; active = hit-call score of the fitted dose curve at least 0.9, where 1 is the maximum;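 note: resazurin reduction fluorescence as viability of cultured neurons; twelve days of exposure from plating with re-dosing on DIV 5 and 9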)
# How it was run: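 Rat cortical primary cultures, 1.5 x 10^5 cells/well on MEA; continuous compound exposure over 12 days of network development, re-dosed with full medium change DIV 5 and 9. Alamar Blue fluorescence; loss of signal = cytotoxicity vs DMSO baseline.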
# [11] = CCTE_Shafer_MEA_dev_mutual_information_norm: CCTE's Neural Network Formation Assay for Mutual Information Normalization, Shafer Lab (AID 2284091);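 for AC50: mutual information between electrodes summarised as area under curve across four recording days; potency is for a decrease in mutual information relative to DMSO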
# How it was run: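 Neurons from rat cortex were seeded at 1.5 x 10^5 cells/well onto PEI-coated MEAs in a laminin drop, then exposed to compound from day 0 for twelve days. Network recordings on four days gave mutual information, summarised by AUC relative to DMSO.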
# [12] = CCTE_Shafer_MEA_dev_correlation_coefficient_mean: CCTE's Neural Network Formation Assay for Mean Correlation Coefficient, Shafer Lab (AID 2284093);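 for AC50: well mean pairwise spike train correlation integrated as AUC over recording days 5 to 12; potency fitted for loss of correlation relative to DMSO vehicle wells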
# How it was run: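 Rat cortical cultures, 1.5 x 10^5 cells/well, dosed from day 0 for 12 days. Spontaneous spikes recorded DIV 5/7/9/12; electrode-pair correlation coefficients averaged, AUC taken. Fit in loss direction vs DMSO.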
# [13] = CCTE_Shafer_MEA_acute_AB: CCTE's Alamar Blue Assay for Cytotoxicity in the Neural Acute Assay, Shafer Lab (AID 2284069; active = hit-call score of the fitted dose curve at least 0.9, where 1 is the maximum;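 note: active compounds lower the viability signal compared with DMSO wells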)
# How it was run: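 Read-out: resazurin fluorescence (ex 544, em 590 nm) after CTB reagent at 1:6 dilution in fresh media. Cells: primary rat cortical neuron networks, DIV 13 or 15, chemically exposed on MEA plates; DMSO as negative control/baseline.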
# [14] = CCTE_Shafer_MEA_acute_LDH: CCTE's Lactate Dehydrogenase Assay for Cytotoxicity in the Neural Acute Assay, Shafer Lab (AID 2284086; active = hit-call score of the fitted dose curve at least 0.9, where 1 is the maximum;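 note: active means LDH release rises above DMSO vehicle level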)
# How it was run: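 LDH absorbance at 490 nm in medium taken right after 40-min compound exposure; rat primary cortical neuron networks on MEA plates, days post-plating 13 or 15. Increase over DMSO baseline scored as cytotoxicity.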
# [15] = IUF_NPC1b_proliferation_BrdU_72hr: Leibniz Research Institute for Environmental Medicine (IUF) 72-hour Neural Progenitor Cell Bromodeoxyuridine (BrdU) Proliferation Assay (NPC1b) (AID 2284207)
# How it was run: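 Luminescent BrdU ELISA measured DNA synthesis during the last 16 h of a 72 h exposure of primary human neural progenitor spheres grown with EGF and FGF. Signal was fitted relative to DMSO controls.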
# [16] = UKN2_HCS_IMR90_neural_migration: University of Konstanz (UKN) Leist Lab Neural Crest Cell Migration Assay in human induced IMR90 Pluripotent Stem Cells (UKN2) (AID 2284204); settings: actives raise or lower the signal
# How it was run: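 Stopper-exclusion migration (cMINC), human iPSC-derived neural crest cells; N2-S + EGF/FGF; compound added 24 h post-stopper removal, 24 h exposure. Readout: calcein-AM/Hoechst 30 min, HCS fluorescence imaging; bidirectional fitting, DMSO baseline.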
smiles,measurement,setting,value
C=CC(=O)OCC(F)(F)C(F)F,AC50,[1],8.76 µM (active)
same,AC50,[2],8.7 µM (active)
same,outcome,[3],inactive
same,outcome,[4],inactive
same,AC50,[5],9.04 µM (active)
same,AC50,DIO2 (gene 1734),47.3 µM (active)
same,AC50,[6],15 µM (active)
same,outcome,[7],inactive
same,AC50,[8],4.85 µM (active)
same,AC50,DIO3 (gene 1735),52.4 µM (active)
same,AC50,[9],8.15 µM (active)
same,AC50,[10],20.7 µM (active)
same,AC50,[11],5.12 µM (active)
same,AC50,[12],11.3 µM (active)
O=C(O)C1C(C(=O)O)C2(Cl)C(Cl)=C(Cl)C1(Cl)C2(Cl)Cl (stereo unspecified),outcome,[1],inactive
same,outcome,[2],inactive
same,outcome,[3],inactive
same,outcome,[4],inactive
same,outcome,[5],inactive
same,outcome,[6],inactive
same,outcome,[7],inactive
same,outcome,[8],inactive
same,outcome,[9],inactive
same,outcome,[13],inactive
same,outcome,[11],inactive
same,outcome,[12],inactive
CCCCC(CC)COC(=O)c1c(Br)c(Br)c(Br)c(Br)c1C(=O)OCC(CC)CCCC (stereo unspecified),outcome,[1],inactive
same,outcome,[2],inactive
same,outcome,[3],inactive
same,outcome,[4],inactive
same,AC50,[5],0.33 µM (active)
same,outcome,[6],inactive
same,outcome,[7],inactive
same,outcome,[8],inactive
same,outcome,[9],inactive
same,AC50,[10],0.0248 µM (active)
same,outcome,[11],inactive
same,outcome,[12],inactive
c1ccc(OP(Oc2ccccc2)Oc2ccccc2)cc1,outcome,[1],inactive
same,outcome,[2],inactive
same,outcome,[3],inactive
same,outcome,[4],inactive
same,outcome,[5],inactive
same,outcome,[6],inactive
same,outcome,[7],inactive
same,outcome,[8],inactive
same,outcome,[9],inactive
same,outcome,[11],inactive
same,outcome,[12],inactive
O=P1(N(CCCl)CCCl)NCCCO1 (stereo unspecified),outcome,[1],inactive
same,outcome,[2],inactive
same,outcome,[3],inactive
same,outcome,[4],inactive
same,outcome,[5],inactive
same,outcome,[6],inactive
same,outcome,[7],inactive
same,outcome,[8],inactive
same,AC50,[9],11.6 µM (active)
same,outcome,[11],inactive
same,outcome,[12],inactive
CC(O)C(F)(F)C(F)(F)F (stereo unspecified),outcome,[1],inactive
same,outcome,[2],inactive
same,outcome,[3],inactive
same,outcome,[4],inactive
same,outcome,[5],inactive
same,outcome,[6],inactive
same,outcome,[7],inactive
same,outcome,[8],inactive
same,outcome,[10],inactive
same,outcome,[11],inactive
same,outcome,[12],inactive
CC(C)(C)c1ccccc1OP(=O)(Oc1ccccc1)Oc1ccccc1,outcome,[1],inactive
same,outcome,[2],inactive
same,outcome,[3],inactive
same,outcome,[4],inactive
same,AC50,[5],22.9 µM (active)
same,outcome,[5],inactive
same,AC50,[6],25.7 µM (active)
same,outcome,[6],inactive
same,outcome,[7],inactive
same,AC50,[8],25.4 µM (active)
same,outcome,[8],inactive
same,AC50,[9],15.5 µM (active) and 26 µM (active)
same,AC50,[10],15 µM (active)
same,outcome,[10],inactive
same,outcome,[14],inactive
same,outcome,[11],inactive
same,AC50,[12],24.4 µM (active)
same,outcome,[12],inactive
same,outcome,[15],inactive
c1cc2c3c(cccc3c1)CC2,outcome,[1],inactive
same,outcome,[2],inactive
same,outcome,[3],inactive
same,outcome,[4],inactive
same,outcome,[5],inactive
same,outcome,[6],inactive
same,outcome,[7],inactive
same,outcome,[8],inactive
same,outcome,[10],inactive
same,outcome,[11],inactive
same,outcome,[12],inactive
O=P(Oc1ccccc1)(Oc1ccccc1)Oc1ccccc1,outcome,[1],inactive
same,outcome,[2],inactive
same,outcome,[3],inactive
same,outcome,[4],inactive
same,AC50,[5],2.97 µM (active)
same,outcome,[6],inactive
same,outcome,[7],inactive
same,outcome,[8],inactive
same,outcome,[9],inactive
same,outcome,[10],inactive
same,outcome,[11],inactive
same,outcome,[12],inactive
same,outcome,[15],inactive
O=S(=O)(c1ccc(O)cc1)c1ccc(O)cc1,outcome,[1],inactive
same,outcome,[2],inactive
same,outcome,[3],inactive
same,outcome,[4],inactive
same,outcome,[5],inactive
same,outcome,[6],inactive
same,outcome,[7],inactive
same,outcome,[8],inactive
same,outcome,[9],inactive
same,outcome,[10],inactive
same,outcome,[11],inactive
same,outcome,[12],inactive
CO/N=C(/C(=O)OC)c1ccccc1COc1ccccc1C,AC50,[1],0.863 µM (active)
same,AC50,[2],0.939 µM (active)
same,AC50,[3],0.712 µM (active)
same,AC50,[4],0.474 µM (active)
same,AC50,[5],0.567 µM (active)
same,AC50,[6],0.688 µM (active)
same,AC50,[7],0.312 µM (active)
same,AC50,[8],0.518 µM (active)
same,AC50,[9],0.811 µM (active)
same,AC50,[10],1.15 µM (active)
same,AC50,[11],0.454 µM (active)
same,AC50,[12],0.765 µM (active)
same,outcome,[16],inactive
same,AC50,[15],23.8 µM (active)
O=C(O)C(F)(OC(F)(F)C(F)(F)C(F)(F)F)C(F)(F)F (stereo unspecified),outcome,[1],inactive
same,outcome,[2],inactive
same,outcome,[3],inactive
same,AC50,[4],0.402 µM (active)
same,outcome,[4],inactive
same,outcome,[5],inactive
same,outcome,[6],inactive
same,outcome,[7],inactive
same,outcome,[8],inactive
same,outcome,[9],inactive
same,outcome,[10],inactive
same,outcome,[11],inactive
same,outcome,[12],inactive
same,outcome,[16],inactive
same,outcome,[15],inactive
OCC(F)(F)OC(F)(F)C(F)(F)OC(F)(F)C(F)(F)OC(F)(F)CO,outcome,[1],inactive
same,outcome,[2],inactive
same,outcome,[3],inactive
same,outcome,[4],inactive
same,outcome,[5],inactive
same,outcome,[6],inactive
same,outcome,[7],inactive
same,outcome,[8],inactive
same,outcome,[10],inactive
same,outcome,[11],inactive
same,outcome,[12],inactive
